Results on eleven compounds are retold here after PubChem BioAssay AID1508601 (ICCB-Longwood Screening Facility, Harvard Medical School, 2020).

Assay [1] in a line: p53 stabilisation in HPV-positive human cells, imaging, p53-positive nuclei imaging, 24 h, 48 h (AID 1508601). To be noted: 24/48 h.
The target of assay [2] is Cellular tumor antigen p53 (Homo sapiens) (UniProt P04637). The description is as above. To be noted: 24/48 h, stronger effect = higher value.
Setting [3] is: measured here: cell number at 24 h, concentration not given here.
Setting [4] is: measured here: cell number at 48 h, concentration not given here.
Where [5] appears, read: measured here: p53 positive nuclei at 24 h, concentration not given here.
[6] abbreviates: measured here: cell number at 24 h, Library stock concentration: 3.33 mM.
The mark [7] stands for this setting: measured here: cell number at 48 h, Library stock concentration: 3.33 mM.
Where [8] appears, read: Library stock concentration: 3.33 mM.
Setting [9] is: measured here: p53 positive nuclei at 24 h, Library stock concentration: 3.33 mM.
[10] abbreviates: measured here: cell number at 24 h, Library stock concentration: 80 uM.
The mark [11] stands for this setting: measured here: cell number at 24 h, Library stock concentration: 400 uM.
The mark [12] stands for this setting: measured here: cell number at 24 h, Library stock concentration: 2 mM.
Setting [13] is: measured here: cell number at 24 h, Library stock concentration: 10 mM.
Where [14] appears, read: measured here: cell number at 48 h, Library stock concentration: 80 uM.
[15] abbreviates: measured here: cell number at 48 h, Library stock concentration: 400 uM.
Setting [16] is: measured here: cell number at 48 h, Library stock concentration: 2 mM.
[17] abbreviates: measured here: cell number at 48 h, Library stock concentration: 10 mM.
Where [18] appears, read: Library stock concentration: 80 uM.
The mark [19] stands for this setting: Library stock concentration: 400 uM.
The mark [20] stands for this setting: Library stock concentration: 2 mM.
Setting [21] is: Library stock concentration: 10 mM.
The mark [22] stands for this setting: measured here: p53 positive nuclei at 24 h, Library stock concentration: 80 uM.
[23] abbreviates: measured here: p53 positive nuclei at 24 h, Library stock concentration: 400 uM.
The mark [24] stands for this setting: measured here: p53 positive nuclei at 24 h, Library stock concentration: 2 mM.
Setting [25] is: measured here: p53 positive nuclei at 24 h, Library stock concentration: 10 mM.

The whole screen tested about 5,700 compounds, of which about 85 (1%) were called active. Rule as the data show it: active = p53-positive nuclei above about 36% (passing the limit was not always enough); inactive = the rest. Shown is part of a subset that was picked to be rich in actives.

Cellular tumor antigen p53 (Homo sapiens), sequence (P04637 whole entry, looked up): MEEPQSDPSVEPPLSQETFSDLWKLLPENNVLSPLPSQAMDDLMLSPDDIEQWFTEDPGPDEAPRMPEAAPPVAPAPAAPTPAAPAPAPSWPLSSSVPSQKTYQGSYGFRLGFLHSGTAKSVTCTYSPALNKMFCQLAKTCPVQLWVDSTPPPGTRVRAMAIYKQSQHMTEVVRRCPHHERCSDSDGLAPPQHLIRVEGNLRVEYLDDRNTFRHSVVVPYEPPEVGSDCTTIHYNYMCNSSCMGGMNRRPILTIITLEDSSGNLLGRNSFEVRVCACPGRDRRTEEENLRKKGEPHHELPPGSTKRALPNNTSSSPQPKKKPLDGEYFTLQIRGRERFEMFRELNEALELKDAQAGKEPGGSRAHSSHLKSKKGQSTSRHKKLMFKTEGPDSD

`CCCCC/C=C\C/C=C\C/C=C\CCCCCCC(=O)OC`: the nuclei count, normalised in assay [1] (setting [3]) was 114%; in assay [1] (setting [4]) it was 108%. The p53-positive nuclei, normalised was 0.0353% (inactive) in assay [2] (concentration not given here) and 0.00725% in assay [2] (setting [5]).

On to `CCC(C)C(NC(=O)C(CCC(=O)O)NC(=O)C(CC(C)C)NC(=O)C1CN=C(C(N)C(C)C)S1)C(=O)NC1CCCCNC(=O)C(CC(N)=O)NC(=O)C(CC(=O)O)NC(=O)C(Cc2cnc[nH]2)NC(=O)C(Cc2ccccc2)NC(=O)C(C(C)CC)NC(=O)C(CCCN)NC1=O` (configuration not stated), for which the nuclei count, normalised is 97.5% in assay [1] (setting [6]) and 99% in assay [1] (setting [7]). Further, the p53-positive nuclei, normalised in assay [2] (setting [8]) was -0.136% (inactive); in assay [2] (setting [9]) it was -0.227%.

As for `C[C@]12CC[C@H]3c4ccc(O)cc4CC[C@H]3[C@@H]1CCC2=O`, the nuclei count, normalised in assay [1] (setting [6]) was found to be 111%; in assay [1] (setting [7]) it was 121%. The p53-positive nuclei, normalised is -0.0334% (inactive) in assay [2] (setting [8]) and -0.211% in assay [2] (setting [9]).

Turning to `COC(=O)[C@]12CCC(C)(C)C[C@@H]1[C@@H]1C(=O)C=C3[C@]4(C)C=C(C#N)C(=O)C(C)(C)[C@@H]4CC[C@@]3(C)[C@]1(C)CC2`, the nuclei count, normalised in assay [1] (setting [6]) was 36.3%; in assay [1] (setting [7]) it was 29.9%. The p53-positive nuclei, normalised in assay [2] (setting [8]) is 79.7% (active); in assay [2] (setting [9]), 88.9%.

`CCCCN=C(N)NO`: the nuclei count, normalised in assay [1] (setting [3]) and in assay [1] (setting [4]) was 99.4% throughout. The values for the p53-positive nuclei, normalised in assay [2] (concentration not given here) and in assay [2] (setting [5]) were -0.143% (inactive) and -0.0268%, respectively.

Regarding `Fc1cc(-c2ccnc(Nc3ccc(-n4cnc(N5CCOCC5)n4)cc3)n2)cc(N2CCOCC2)c1`, the nuclei count, normalised in assay [1] (setting [10]) came to 86.7%; in assay [1] (setting [11]), 101%; in assay [1] (setting [12]), 64.8%; in assay [1] (setting [13]), 36.4%; in assay [1] (setting [14]) it was 73%; in assay [1] (setting [15]) it was 81%. Further, the nuclei count, normalised in assay [1] (setting [16]) turned out to be 43.7%; in assay [1] (setting [17]), 21.7%. Besides, the p53-positive nuclei, normalised in assay [2] (setting [18]) was 27.8% (inactive); in assay [2] (setting [19]) it was 13.6% (inactive); in assay [2] (setting [20]) it was 90.9% (active); in assay [2] (setting [21]) it was 38.1% (inactive); in assay [2] (setting [22]), 7.9%; in assay [2] (setting [23]), 2.88%. Further, the results for the p53-positive nuclei, normalised in assay [2] (setting [24]) and in assay [2] (setting [25]) were 49.4% and 15.7%, respectively.

`O=C(Nc1ccc(-c2ccnc(Nc3ccc(N4CCOCC4)cc3)n2)cc1)C1CCCN1` (configuration not stated): the nuclei count, normalised in assay [1] (setting [10]) was 114%; in assay [1] (setting [11]) it was 116%; in assay [1] (setting [12]) it was 107%; in assay [1] (setting [6]) it was 102%; in assay [1] (setting [13]), 104%; in assay [1] (setting [14]) it was 109%. Further, the nuclei count, normalised stood at 109% in assay [1] (setting [15]), 104% in assay [1] (setting [16]), 95.9% in assay [1] (setting [7]) and 101% in assay [1] (setting [17]). In addition, the p53-positive nuclei, normalised in assay [2] (setting [18]) was 0.0592% (inactive); in assay [2] (setting [19]), -0.0399% (inactive); in assay [2] (setting [20]) it was -0.0329% (inactive); in assay [2] (setting [8]), -0.0902% (inactive); in assay [2] (setting [21]), 0.0109% (inactive); in assay [2] (setting [22]), 0.0145%. Also, the p53-positive nuclei, normalised in assay [2] (setting [23]) was -0.114%; in assay [2] (setting [24]), 0.0282%; in assay [2] (setting [9]), -0.231%; in assay [2] (setting [25]) it was -0.058%.

Consider `Cc1nc(N)sc1-c1ccnc(Nc2ccc(N3CCOCC3)cc2)n1`, for which the figures for the nuclei count, normalised in assay [1] (setting [6]) and in assay [1] (setting [7]) were 40.5% and 28.3%, respectively. In addition, the results for the p53-positive nuclei, normalised in assay [2] (setting [8]) and in assay [2] (setting [9]) were -0.214% (inactive) and -0.143%, respectively.

Turning to `CC(C)CC(NC(=O)CNC(=O)c1cc(Cl)ccc1Cl)B(O)O` (configuration not stated), the nuclei count, normalised is 50.2% in assay [1] (setting [6]) and 43.3% in assay [1] (setting [7]). In addition, the p53-positive nuclei, normalised in assay [2] (setting [8]) is 98% (active); in assay [2] (setting [9]) it was 94%.

Turning to `CC(C)CC(NC(=O)CNC(=O)c1cc(Cl)ccc1Cl)B1OC(=O)CC(CC(=O)O)(C(=O)O)O1` (configuration not stated), the nuclei count, normalised in assay [1] (setting [6]) came out at 46.4%; in assay [1] (setting [7]) it was 36.8%. Further, the p53-positive nuclei, normalised in assay [2] (setting [8]) is 97.7% (active); in assay [2] (setting [9]) it was 101%.

For the compound `CCCC(C)NC(=O)c1ccc(Cl)c(Cl)c1` (configuration not stated), the nuclei count, normalised in assay [1] (setting [6]) was 116%; in assay [1] (setting [7]) it was 114%. The p53-positive nuclei, normalised in assay [2] (setting [8]) is -0.00479% (inactive); in assay [2] (setting [9]) it was -0.344%.
